Experiment [1] can be described thus: qHTS assay to identify small molecule antagonists of the thyroid receptor (TR) signaling pathway (AID 743065). Further: series mostly up to about 70 µM; nearly all actives have a fitted effect of over 55% in size. A digest of the protocol: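 GH3.TRE-Luc rat pituitary cells carrying two TR response elements driving luciferase were plated for 4 h, given compound plus 1 nM T3 (final), and incubated 23.5 h at 37 C. ONE-Glo luminescence measured reporter inhibition; CellTiter-Fluor fluorescence tracked cytotoxicity.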
(Quantitative high-throughput screening tests each substance at several concentrations.)

The test system of experiment [2] is thyroid hormone receptor (rat, GH3 cells). The experiment is described as follows: qHTS assay to identify small molecule agonists of the thyroid receptor (TR) signaling pathway (AID 743066; calls by dose curve).
The target of experiment [3] is Estrogen receptor (Homo sapiens) (UniProt P03372). Kind of experiment: qHTS assay to identify small molecule antagonists of the estrogen receptor alpha (ER-alpha) signaling pathway (AID 743069; active means well fitted curve in the direction sought with a large enough effect in the signal ratio in the repeat runs, not every such curve was filed as active; the % refers to the signal ratio). In short, it runs like this: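 Estradiol-stimulated ER-alpha-UAS-bla HEK293 cells, 18 hr compound exposure at 37C. LiveBLAzer B/G substrate, 2 hr RT, fluorescence read.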
Sequence of Estrogen receptor (Homo sapiens) (P03372 whole entry, looked up): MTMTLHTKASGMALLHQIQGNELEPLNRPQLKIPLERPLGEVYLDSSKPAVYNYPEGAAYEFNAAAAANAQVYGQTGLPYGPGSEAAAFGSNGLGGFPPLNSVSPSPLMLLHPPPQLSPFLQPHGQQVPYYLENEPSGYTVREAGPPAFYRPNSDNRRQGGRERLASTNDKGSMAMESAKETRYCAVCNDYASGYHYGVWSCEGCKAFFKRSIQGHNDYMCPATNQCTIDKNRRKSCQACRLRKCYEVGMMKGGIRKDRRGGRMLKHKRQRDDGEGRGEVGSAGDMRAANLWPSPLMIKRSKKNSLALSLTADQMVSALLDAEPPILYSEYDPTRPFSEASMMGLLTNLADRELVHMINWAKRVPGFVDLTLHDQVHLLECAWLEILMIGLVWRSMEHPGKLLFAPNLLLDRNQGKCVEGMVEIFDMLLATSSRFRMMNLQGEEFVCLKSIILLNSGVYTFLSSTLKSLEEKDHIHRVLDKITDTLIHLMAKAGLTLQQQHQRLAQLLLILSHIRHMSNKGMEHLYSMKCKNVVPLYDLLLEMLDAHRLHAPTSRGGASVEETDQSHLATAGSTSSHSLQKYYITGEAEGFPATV
Experiment [4] in a line: qHTS assay to identify small molecule antagonists of the estrogen receptor alpha (ER-alpha) signaling pathway - cell viability counter screen (AID 743074; calls by dose curve;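 further: HEK293 cells carrying ER-alpha-UAS-bla reporter stimulated with 17beta-estradiol; nearly all actives have a fitted effect of over 45% in size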).
Experiment [5] deals with Estrogen receptor (Homo sapiens) (UniProt P03372). The experiment is described as follows: qHTS assay to identify small molecule agonists of the estrogen receptor alpha (ER-alpha) signaling pathway (AID 743075; calls by dose curve;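 further: HEK293 GripTite cells with ER-alpha and UAS-driven beta-lactamase reporter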).
Experiment [6] has the same target. Kind of experiment: qHTS assay to identify small molecule agonists of the estrogen receptor alpha (ER-alpha) signaling pathway using the BG1 cell line (AID 743079). Further: nearly all actives have a fitted effect of over 20% in size. Further: potency means the concentration at half of the fitted maximal effect.
Experiment [7] is described as follows: qHTS assay to identify small molecule antagonists of the estrogen receptor alpha (ER-alpha) signaling pathway using the BG1 cell line (AID 743080; calls by dose curve;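 further: BG1 cells stimulated with 17beta-estradiol alongside compound; series mostly up to about 70 µM; nearly all actives have a fitted effect of over 25% in size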). In short, it runs like this: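 Seeding, 24 h rest, compound transfer from DMSO, 17beta-estradiol addition, 21.5 h incubation, CellTiter-Fluor (30 min, 37 C), then ONE-Glo (30 min, room temperature): this sequence was run on BG1-Luc-4E2 reporter cells.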

A short description of experiment [8]: qHTS assay to identify small molecule antagonists of the estrogen receptor alpha (ER-alpha) signaling pathway using the BG1 cell line - cell viability counter screen (AID 743081).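 Further: compound given together with 17beta-estradiol as the ER stimulus; series mostly up to about 70 µM; nearly all actives have a fitted effect of over 45% in size.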
The target of another experiment is Aromatase (Homo sapiens) (UniProt P11511). The experiment is described as follows: qHTS assay to identify aromatase inhibitors (AID 743083). Further: series mostly up to about 70 µM; nearly all actives have a fitted effect of over 55% in size.
Sequence of Aromatase (Homo sapiens) (P11511 whole entry, looked up): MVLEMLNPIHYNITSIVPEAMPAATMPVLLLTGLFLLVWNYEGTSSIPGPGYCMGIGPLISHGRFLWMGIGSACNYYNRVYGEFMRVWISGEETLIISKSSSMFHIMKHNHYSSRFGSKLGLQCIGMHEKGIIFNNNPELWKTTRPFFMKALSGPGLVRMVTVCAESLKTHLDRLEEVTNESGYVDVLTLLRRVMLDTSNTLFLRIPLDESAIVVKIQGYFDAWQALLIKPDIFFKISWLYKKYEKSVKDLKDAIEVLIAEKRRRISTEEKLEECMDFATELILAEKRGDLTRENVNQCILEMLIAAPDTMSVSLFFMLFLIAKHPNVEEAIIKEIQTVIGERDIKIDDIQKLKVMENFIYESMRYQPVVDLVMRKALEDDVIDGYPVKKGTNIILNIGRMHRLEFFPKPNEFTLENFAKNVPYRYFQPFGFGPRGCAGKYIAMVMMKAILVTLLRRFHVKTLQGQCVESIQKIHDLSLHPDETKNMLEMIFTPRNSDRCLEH
Experiment [9] can be described thus: qHTS assay to identify aromatase inhibitors - cell viability counter screen (AID 743084).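 Further: cells stimulated with testosterone during compound exposure; nearly all actives have a fitted effect of over 55% in size.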

Structures are written as SMILES. Results filed as inconclusive are left out. Values without a mark were called inactive. Activity calls are given as the source filed them. Unless noted, the call rests on the fitted dose curve; in most records, active means well fitted curve in the direction sought with a large enough effect in the repeat runs; inconclusive means weak or mixed curves; inactive means no such curve, though single readings can be large; an effect the other way counts as inactive or inconclusive.
On the % scale 0 is the no-effect control and ±100 the full control effect.

For `CCOC(=O)CC(O)(CC(=O)OCC)C(=O)OCC`, the Potency entry in experiment [1], in experiment [3], in experiment [5], in [6], in experiment [7] and in [8] was “inactive” throughout. Besides, the Potency entry (with Aromatase (Homo sapiens); in [9]) was “inactive” in each case. Besides, the outcome in experiment [2] and in experiment [4] was inactive.
For the compound `CCCCCCCCCCCCCCCCCCCl`, the activity, negative = inhibition in experiment [1] was 15% [at 8.44 µM]; in [3], -5.29% [at 6.71 µM]; with Aromatase (Homo sapiens) it was 13.8% [at 8.47 µM]. Besides, the results for the activation in experiment [2], in [5] and in experiment [6] were 7.57% [at 8.08 µM], -1.63% [at 6.71 µM] and -11% [at 8.47 µM], respectively. Further, the activity, negative = cytotoxicity in experiment [4] was -22.2% [at 6.72 µM]. In addition, the activity change, negative = inhibition in experiment [7] was 0.197% [at 8.47 µM]. Also, the activity change, negative = cytotoxicity was -0.138% [at 8.47 µM] in [8] and 0.528% [at 8.47 µM] in [9].
As for `CC(C)=CCC/C(C)=C/C=N/O`, the Potency result in [1], in [3], in experiment [5], in [6], in experiment [7] and in [8] was “inactive” each time. The Potency entry (with Aromatase (Homo sapiens); in experiment [9]) was “inactive” each time. Moreover, the outcome in experiment [2] and in experiment [4] was inactive.
For the compound `O=C(O)c1ccc(O)c(O)c1`, the Potency result in [1], in experiment [3], in [5], in [6], in experiment [7] and in experiment [8] was “inactive” each time. In addition, the Potency entry (in the experiment with Aromatase (Homo sapiens); in experiment [9]) was “inactive” in each case. Moreover, the compound was called inactive in [2] and in [4].
In the case of `COC=O`, the activity, negative = inhibition was 9.66% [at 8.44 µM] in experiment [1], 29% [at 6.71 µM] in [3] and 2.56% [at 8.47 µM] in the experiment with Aromatase (Homo sapiens). The activation in experiment [2] was 0.249% [at 8.08 µM]; in [5], 2.27% [at 6.71 µM]; in [6], 11.2% [at 8.47 µM]. Also, in [4], the activity, negative = cytotoxicity was 7.46% [at 6.72 µM]. The activity change, negative = inhibition in experiment [7] was 1.93% [at 8.47 µM]. Moreover, the values for the activity change, negative = cytotoxicity in experiment [8] and in experiment [9] were 4.5% [at 8.47 µM] and 0.892% [at 8.47 µM], respectively.
Regarding `CCCCCCCCCCCCSCCOCCO`, the Potency result in [1], in experiment [3], in experiment [5], in [6], in experiment [7] and in experiment [8] was “inactive” each time. The Potency entry (with Aromatase (Homo sapiens); in [9]) was “inactive” each time. The result in experiment [2] and in experiment [4] was inactive.
Consider `CC(C)=CCCC(C)C=O` (stereo unspecified), for which the Potency entry in experiment [1], in [3], in [5], in experiment [6], in [7] and in experiment [8] was “inactive” throughout. For the same compound, the Potency result (with Aromatase (Homo sapiens); in experiment [9]) was “inactive” each time. The call in experiment [2] and in [4] was inactive.
For the compound `Cc1ccccc1CCO`, the Potency entry in experiment [1], in experiment [3], in experiment [5], in [6], in [7] and in [8] was “inactive” throughout. Further, the Potency entry (with Aromatase (Homo sapiens); in experiment [9]) was “inactive” in each case. Also, the outcome in experiment [2] and in experiment [4] was inactive.
`O=C1CCCN1CCO`: the Potency result in experiment [1], in [3], in experiment [5], in experiment [6], in experiment [7] and in [8] was “inactive” throughout. The Potency entry (in the experiment with Aromatase (Homo sapiens); in [9]) was “inactive” in each case. Besides, the compound was called inactive in experiment [2] and in experiment [4].
Turning to `Cc1c(N=C=O)cccc1N=C=O`, the Potency result in experiment [1], in experiment [3], in [5], in experiment [6], in experiment [7] and in experiment [8] was “inactive” each time. Moreover, the Potency result (with Aromatase (Homo sapiens); in experiment [9]) was “inactive” throughout. For the same compound, the result in experiment [2] and in [4] was inactive.
As to `CCCC(=O)OCCC(C)C`, the Potency result in experiment [1], in experiment [3], in experiment [5], in experiment [6], in experiment [7] and in experiment [8] was “inactive” throughout. In addition, the Potency result (in the experiment with Aromatase (Homo sapiens); in [9]) was “inactive” each time. For the same compound, the result in [2] and in experiment [4] was inactive.
As to `CC(C)NC(=O)c1ccccc1N`, the Potency result in [1], in experiment [3], in experiment [5], in experiment [6], in experiment [7] and in [8] was “inactive” throughout. The Potency result (with Aromatase (Homo sapiens); in experiment [9]) was “inactive” in each case. Also, the compound was classed as inactive in experiment [2] and in experiment [4].
In the case of `NC(=O)c1ccccc1`, the Potency entry in experiment [1], in experiment [3], in [5], in [6], in [7] and in [8] was “inactive” throughout. For the same compound, the Potency result (with Aromatase (Homo sapiens); in experiment [9]) was “inactive” throughout. In addition, the compound was called inactive in experiment [2] and in experiment [4].
Turning to `CC(=O)Nc1cccc(N)c1`, the Potency result in experiment [1], in experiment [3], in [5], in experiment [6], in [7] and in experiment [8] was “inactive” each time. In the experiment with Aromatase (Homo sapiens), the Potency result was “inactive”. The result in [2] and in [4] was inactive.
Consider `CC(C)C/C=C(\C=O)c1ccccc1`, for which the Potency entry (in experiment [1]; in experiment [3]; in [5]; in experiment [7]; in experiment [8]; with Aromatase (Homo sapiens)) was “inactive” throughout. Further, the compound was classed as inactive in [2] and in experiment [4]. Moreover, the Potency in experiment [6] is 61.1 µM (active).
Regarding `CC[C@H](NC(C)C)[C@H](O)c1ccc(O)c2[nH]c(=O)ccc12`, the Potency entry in [1], in experiment [3], in [5], in experiment [6], in experiment [7] and in experiment [8] was “inactive” in each case. Further, the Potency entry with Aromatase (Homo sapiens) is “inactive”. The call in [2] and in experiment [4] was inactive.
For the compound `C/C(=C(\CCO)SS/C(CCO)=C(\C)N(C=O)Cc1cnc(C)nc1N)N(C=O)Cc1cnc(C)nc1N`, the Potency entry in experiment [1], in experiment [3], in experiment [5], in experiment [6], in experiment [7] and in experiment [8] was “inactive” in each case. Besides, the Potency result (with Aromatase (Homo sapiens); in [9]) was “inactive” in each case. Moreover, the outcome in [2] and in [4] was inactive.
On to `CCCCOC(=O)CC#N`, for which the Potency result in experiment [1], in experiment [3], in experiment [5], in experiment [6], in experiment [7] and in experiment [8] was “inactive” each time. Further, the Potency result (in the experiment with Aromatase (Homo sapiens); in experiment [9]) was “inactive” throughout. The compound was called inactive in experiment [2] and in experiment [4].
Consider `CC(C)Oc1ccccc1O`, for which the Potency result in experiment [1], in experiment [3], in experiment [5], in experiment [6], in experiment [7] and in experiment [8] was “inactive” throughout. For the same compound, the Potency result (with Aromatase (Homo sapiens); in experiment [9]) was “inactive” each time. In addition, the compound was called inactive in [2] and in [4].
Turning to `O=C1OC(=O)C2CC=CCC12` (stereo unspecified), the Potency entry in experiment [1], in [3], in experiment [5], in experiment [6], in experiment [7] and in [8] was “inactive” each time. For the same compound, the Potency entry (with Aromatase (Homo sapiens); in experiment [9]) was “inactive” each time. Moreover, the outcome in experiment [2] and in [4] was inactive.
In the case of `CCOC(OCC)OCC`, the Potency entry in experiment [1], in experiment [3], in experiment [5], in experiment [6], in experiment [7] and in experiment [8] was “inactive” throughout. Further, the Potency entry (in the experiment with Aromatase (Homo sapiens); in experiment [9]) was “inactive” in each case. Besides, the call in experiment [2] and in [4] was inactive.
On to `CC(C)=CCC[C@H](C)CCO`, for which the Potency entry in experiment [1], in experiment [3], in experiment [5], in [6], in experiment [7] and in experiment [8] was “inactive” in each case. The Potency entry (in the experiment with Aromatase (Homo sapiens); in experiment [9]) was “inactive” throughout. The result in experiment [2] and in [4] was inactive.
`CC1=C(C)C(=O)C(C(CCCCCC(=O)O)c2ccccc2)=C(C)C1=O` (stereo unspecified): the Potency entry in [1], in experiment [3], in experiment [5], in [6], in experiment [7] and in [8] was “inactive” in each case. In addition, the Potency result (in the experiment with Aromatase (Homo sapiens); in [9]) was “inactive” each time. Besides, the result in experiment [2] and in [4] was inactive.
With `CCc1cnc(C(=O)O)c(C(=O)O)c1`, the Potency result in experiment [1], in [3], in experiment [5], in [6], in experiment [7] and in [8] was “inactive” in each case. In addition, the Potency result in the experiment with Aromatase (Homo sapiens) was “inactive”. For the same compound, the outcome in experiment [2] and in experiment [4] was inactive.
Regarding `OCC(O)c1ccccc1` (stereo unspecified), the Potency result in experiment [1], in [3], in experiment [5], in experiment [6], in experiment [7] and in experiment [8] was “inactive” in each case. Further, the Potency entry (in the experiment with Aromatase (Homo sapiens); in [9]) was “inactive” in each case. Besides, the compound was called inactive in experiment [2] and in [4].

These data come from PubChem BioAssay (Tox21).
